Where “and” joins values, the source holds several entries; their conditions need not be identical. Equal entries are not always repeated. About 27,000 (9.3%) of roughly 290,000 compounds were called active. The entries come from a sample that favours actives as a whole. A number with no mark means an inactive call. No stated cut-off is given here; in the data, active means inhibition mostly above about 28% (no sharp cut-off); inactive means mostly below about 43%.
Test: A qHTS for Small Molecule Inhibitors of Shiga Toxin; further: 0% is about no effect
Conditions: Vero cells, Shiga toxin protein synthesis inhibition reporter; at 38.7 µM, active compounds read high
For CC(C)=CCCC(C)CN1CCC(n2nccc2NC(=O)c2ccccc2)CC1 (centres undefined), the inhibition was -5.43%.
For CCOC(=O)N1CCN(C(=O)COCc2cc(-c3ccc4c(c3)OCO4)on2)CC1, the inhibition was -7.65%.
Compound Cc1c(CN2CC[C@@H](N3CCN(c4ccccn4)CC3)[C@H](O)C2)[nH]c2ccc(F)cc12 has an inhibition of -5.39%.
Compound O=C(/C=C/c1ccc(OCc2c(F)cccc2Cl)cc1)N1CCOCC1 has an inhibition of 54.8%.
COc1ccc2cc(CCl)c(Cl)nc2c1 showed an inhibition of 14.8%.
In the case of CN1CCC(CN)(N2CCN(c3ccccc3)CC2)CC1, the inhibition is reported as -6.52%.
In the case of CSc1ccccc1NC(=O)c1ccc2c(c1)CCN2S(C)(=O)=O, the inhibition is reported as 38.2% (active).
In the case of O=C(NCCc1ccccn1)c1nc(Cn2cc([N+](=O)[O-])cn2)no1, the inhibition is reported as -5.12%.
With O=S(=O)(Cc1noc(-c2ccc(OC(F)(F)F)cc2)n1)c1ccc(F)cc1 the inhibition was 60.4%.
With Cc1ccc(NC(=O)CSc2nn3c(=O)c(C)nnc3s2)cc1Cl the inhibition was 7.47%.
Cc1ccc(C2SCC(=O)N2c2ccccc2)cc1 (centres undefined) gave an inhibition of 23.4%.
In the case of COc1ccc(C)cc1NC(=O)Nc1ccccc1SC, the inhibition is reported as -0.581%.
In the case of O=C(N/N=C/c1ccccn1)c1ccc(S(=O)(=O)N2CCCCCC2)cc1, the inhibition is reported as 184% (active).
Compound COc1ccc(N2CCN(C(=O)C3CCN(C(=O)c4ccccc4Cl)CC3)CC2)cc1 has an inhibition of 26.7%.
Compound CCOC(=O)N1CCN(Cc2nc(N)nc(Nc3ccc(C)cc3)n2)CC1 has an inhibition of 16.1%.
O=C(COc1cccc(Cl)c1)NCc1ccccc1 gave an inhibition of 15%.
For Cc1ccccc1NC(=O)NCC1CCN(Cc2cccc(Cl)c2)CC1, the inhibition was -1.26%.
For COc1ccc(OC)c(NC(=O)CN(C)CCOc2ccc(Br)cc2)c1, the inhibition was -23.8%.
COc1cccc(NC(=O)[C@H](Cc2c[nH]c3ccccc23)NC(=O)[C@@H]2Cc3ccccc3CN2)c1 gave an inhibition of 9.71%.
For COc1ccc(N2CCN(C(C)=C3C(=O)c4ccccc4C3=O)CC2)cc1, the inhibition was 66.2% (active).
Work on Cc1noc(C)c1CSCC(=O)N(CCC(C)C)c1c(N)n(Cc2ccccc2)c(=O)[nH]c1=O yielded an inhibition of 6.62%.
Work on COc1ccc(NC(=O)CSc2nncc(=O)n2N)cc1OC yielded an inhibition of -9.85%.
In the case of COC(=O)Cc1ccc(NC(=S)NCc2ccccc2)cc1, the inhibition is reported as -2.18%.
In the case of CCCCOc1ccc(-c2nnc(-c3ccco3)o2)cc1, the inhibition is reported as 85.9% (active).
With Cc1nn(Cc2ccc(Cl)cc2)c(Cl)c1/C=N/NC(=O)c1cccnc1 the inhibition was -8.32%.
In the case of O=C(Nc1ccccc1)C1CCN(C(=O)c2ccc(Br)cc2)CC1, the inhibition is reported as 6.29%.
With C/C(=N\NC(=O)CNc1cccc2ccccc12)c1ccc(Br)s1 the inhibition was -8.07%.
With C/C(N)=C(/C#N)C(=O)COC(=O)c1cc(-c2ccc(C)cc2)nc2ccccc12 the inhibition was 53.2% (active).
Compound Cc1cc(C)c2c(Cn3ccnc3)cc(=O)oc2c1 has an inhibition of -6.18%.
COc1ccc(NC(=O)c2sc(N)nc2-c2ccccc2)cc1 gave an inhibition of 9.77%.
Nc1nnnn1/N=C/c1cc([N+](=O)[O-])ccc1O gave an inhibition of 19.7%.
CC1CCN(Cc2nc(-c3ccc(Cl)cc3)no2)CC1 showed an inhibition of 34.4%.
With CC1CCN(S(=O)(=O)c2ccc(NC(=O)C3CC(=O)N(c4ccccc4)C3)cc2)CC1 (centres undefined) the inhibition was -4.69%.
Compound COc1ccc(N(Cc2ccc(N(C)C)cc2)C(=O)c2ccc(S(C)(=O)=O)cc2)cc1 has an inhibition of -10.5%.
Compound CC(C)n1c(=O)[nH]c2cc(C(=O)Nc3ccccc3)ccc21 has an inhibition of -20.3%.
Work on O=C(CCn1c(=S)[nH]c2cc3c(cc2c1=O)OCO3)NCc1ccc(Cl)cc1 yielded an inhibition of 1.66%.
In the case of O=C(c1ccc(Cl)c(Cl)c1)N1CCCC1, the inhibition is reported as -12.2%.
In the case of COc1ccc(C(=O)O)cc1S(=O)(=O)NCc1cccnc1, the inhibition is reported as 2.47%.
For Cc1nn2c(=O)cc(COC(=O)c3ccc(NC(=O)C(C)(C)C)cc3)nc2s1, the inhibition was 35.5%.
C=CCc1cccc2cc(C(=O)OCC)c(=O)oc12 showed an inhibition of 2.24%.
CCCCCNC(=O)Cc1ccc(OC)cc1 showed an inhibition of 35.5%.
In the case of COc1cccc(NC(=O)NCCN2CCCCC2)c1, the inhibition is reported as 17.6%.
Compound Cc1cccc(NC(=O)Nc2cccc(Oc3c(F)c(F)c(F)c(F)c3F)c2)c1 has an inhibition of -0.582%.
With COc1ccc(-c2noc(-c3ccc(C)cc3)n2)cc1 the inhibition was 79% (active).
For C/C(=N\Nc1nncc2ccccc12)c1ccc(Cl)c([N+](=O)[O-])c1, the inhibition was 59.8%.
For COCCCNC(=S)NC(=O)c1ccccc1, the inhibition was 50.8% (active).
CCOc1ccc(CNC(=O)CCC(=O)N2CCSc3ccccc32)cc1 showed an inhibition of 5.1%.
For Cc1nnc2n1N=C(c1ccccc1)CS2, the inhibition was -5.72%.
Work on O=C(Nc1ccccc1C(=O)O)c1ccc(N2C(=O)C3CC=CCC3C2=O)cc1 (centres undefined) yielded an inhibition of 21.8%.
CC1=C(C(=O)OC(C)(C)C)C(c2ccc(Br)cc2)NC(=O)N1CCCC(=O)O (centres undefined) gave an inhibition of 9.92%.
For COc1ccc(-c2ccc(CCC(=O)O)n2NC(=O)c2ccc(C(C)(C)C)cc2)cc1, the inhibition was 21% (active).
For CCOc1ccc(N(CC)S(=O)(=O)c2cccc3nsnc23)cc1, the inhibition was -2.2%.
In the case of Cc1ccc(CS(=O)Cc2ccc(C(=O)N3CCOCC3)o2)cc1 (centres undefined), the inhibition is reported as -2.85%.
With Oc1oc(-c2ccccc2Br)nc1/C=N/c1ccccn1 the inhibition was 102% (active).
In the case of Cc1ccc(NC(=O)CN(C)CC(=O)Nc2cccc(F)c2)cc1[N+](=O)[O-], the inhibition is reported as 14.5%.
In the case of C/C(=N\NS(=O)(=O)c1ccc(Cl)cc1)c1ccc(NC(=O)c2ccco2)cc1, the inhibition is reported as 34% (active).
Compound CN(Cc1ccco1)S(=O)(=O)c1nnc(NC(=O)c2ccccc2)s1 has an inhibition of 38.9%.
With O=C1CCCCN1CCCC(=O)N1CCCC(Nc2ccc(F)cc2)C1 (centres undefined) the inhibition was 7.4%.
For COc1cc(/C=C(\C#N)c2nc3ccccc3[nH]2)ccc1O, the inhibition was 55.7% (active).
CCc1ccc2nc(N(CCCN(C)C)C(=O)c3ccc4c(c3)OCCO4)sc2c1 gave an inhibition of -6.1%.
In the case of Cn1ccnc1SCC(=O)Nc1ccc2c(c1)OCCO2, the inhibition is reported as 7.65%.
In the case of O=C(Nc1ccccc1)c1cc2ccccc2[nH]1, the inhibition is reported as 116% (active).
In the case of CC(=O)c1sc(NC(=O)CCCOc2ccccc2C)nc1C, the inhibition is reported as -15.8%.
O=c1ccc2cc(S(=O)(=O)NCCCc3ccccc3)ccc2[nH]1 gave an inhibition of 3.55%.
In the case of CCCC(=O)N=c1sc2cccc(F)c2n1C, the inhibition is reported as -7.62%.
With Cc1ccc(C(C(=O)NC2CCCC2)N(Cc2ccco2)C(=O)CCC(=O)Nc2ccccn2)cc1 (centres undefined) the inhibition was -14.7%.
Compound Cn1sc(=O)c2cc(S(=O)(=O)NC3CC3)ccc21 has an inhibition of -7.9%.
For CS(=O)(=O)N1CCN(CC(=O)NC2CCCC2)CC1, the inhibition was -2.76%.
For CC(CN1CCC(n2nccc2NC(=O)C2CCCC2)CC1)c1ccccc1 (centres undefined), the inhibition was -13%.
Work on CCOC(=O)C1CCN(Cc2nnc(-c3cccc(Br)c3)o2)CC1 yielded an inhibition of -4.47%.
O=S(=O)(c1ccc(Cl)cc1)c1nc(-c2ccco2)oc1N1CCCCC1 showed an inhibition of -0.989%.
In the case of CNS(=O)(=O)c1ccc(NC(=O)Nc2ccc3c(c2)OCO3)cc1, the inhibition is reported as 72.9% (active).
For Cc1cccc(C)c1N1C(=O)CN(Cc2ccccc2)C1=S, the inhibition was -4.26%.
Compound COc1cccc(Nc2nc(N)c([N+](=O)[O-])c(NCc3ccco3)n2)c1 has an inhibition of 45.8%.
CCOc1c(CNCc2ccc(C(=O)O)cc2)cccc1OC gave an inhibition of 11.6%.
For O=C(c1cc(-c2cccc(O)c2)on1)N1CCc2ccccc2C1, the inhibition was 35.6% (active).
For CSc1ccccc1NC(=O)CN(C)CC(=O)Nc1cccc(Br)c1, the inhibition was -0.946%.
For O=C(NCc1ccccc1Cl)C1CCN(c2ncnc3c2nc2n3CCCCC2)CC1, the inhibition was -9.78%.
COc1cccc(/C=C2\Sc3ccc(C(=O)NCC4CCCO4)cc3N(C)C2=O)c1 (centres undefined) showed an inhibition of 11.4%.
For CN(CCC1CCOCC1)C(=O)CC1C(=O)NCCN1Cc1cccc(F)c1 (centres undefined), the inhibition was -4.33%.
With Cc1cc(=O)oc2c1ccc1ccccc12 the inhibition was 17.1%.
In the case of CCOC(OCC)c1ccc(/C=C\c2nccc(N)n2)cc1, the inhibition is reported as 62.4% (active).
Work on CCc1c(C)c2ccc(OC3CCCCC3=O)cc2oc1=O (centres undefined) yielded an inhibition of 28%.
For CCN1C(=NCCc2cccnc2)N[C@@H](c2ccccc2)[C@H](C(=O)OC)[C@H]1C, the inhibition was 12.2% and -9.8%.
In the case of O=C(Cc1ccccc1)NCc1ccc(F)cc1, the inhibition is reported as 55.7% (active).
For COc1ccccc1C(=O)Nc1ccc(OCc2nnc3c4ccccc4c(C)nn23)cc1, the inhibition was 6.17%.
For COc1ccc(-c2nn(-c3ccccc3)cc2/C=N/Nc2ccccn2)cc1OC, the inhibition was 24.4% (active).
Work on COc1ccccc1C(=O)N1C(CC(=O)Nc2ccccc2C)C(=O)NC2CCCCC21 (centres undefined) yielded an inhibition of -1.4%.
With CC(=O)NC(CC(=O)Nc1nccs1)c1ccccc1 (centres undefined) the inhibition was 14.1%.
Compound CN1CN(C)c2ccc([N+](=O)[O-])c3cccc1c23 has an inhibition of 4.19%.
Cc1ccc(NC(=O)C2CCN(S(=O)(=O)c3ccc4c(c3)NC(=O)CO4)CC2)cc1C showed an inhibition of -2.09%.
In the case of O=C(N/N=C/c1ccoc1)c1ccc(Cl)cc1Cl, the inhibition is reported as 68.7% (active).
For COC(=O)c1ccccc1NC(=O)C1CCN(C(=O)N2CCOc3ccccc32)CC1, the inhibition was 8.07%.
In the case of CC1CCN(c2oc(-c3ccccc3F)nc2C#N)CC1, the inhibition is reported as 69.1% (active).
